Results as given in PubChem BioAssay.
The source made the active and inactive calls.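 How the source made its calls, unless noted: active means compounds that lower viability of the colon cancer cells in the luminescence readout, with no numeric limit stated; inactive means the rest.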

Assays:
[1] = stimulators of nuclear beta-catenin in C2C12, primary screen, imaging, WNT3A-conditioned medium, mouse C2C12, NPC library (AID 1117326; in the data active means nuclear beta-catenin stimulation mostly above about 4.2%, no sharp cut-off; inactive means mostly below about 10%; further: reference of the scale not given here); conditions: stronger effect = higher value
[2] = stimulators of insulin release from INS-1E, primary screen, cell-based, 5 mM glucose, NPC library (AID 1117329;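 active means compound raises insulin release from rat beta cells at 5 mM glucose, no numeric limit stated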; further: reference of the scale not given here); conditions: rat INS-1E insulin secretion, at 10 µM, stronger effect = higher value
[3] = growth inhibition of GSK3B-pretreated HCT116 cells – cell-based, CellTiter-Glo, 0.2 to 20 µM (AID 1117336;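 active means compounds lowering colon cancer cell viability after pretreatment blocking the GSK3B kinase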); conditions: HCT116 viability after GSK3B inhibitor, at 20 µM, stronger effect = higher value
[4] = inhibition of endothelial tube formation, primary screen, imaging, VEGF stimulated, CD31 staining, tube area, NPC library (AID 1117340;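 active means compound that reduces growth-factor-driven endothelial tube area in a mixed cell culture, no cutoff stated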); conditions: VEGF-stimulated ADSC/ECFC co-culture, at 10 µM, stronger effect = higher value
[5] = glucagon-like peptide 1 release enhancers, primary assay, NCI-H716 cell line, NPC library (AID 1117341;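 active means compound raises GLP1 secretion from the human gut endocrine cells, with no numeric limit stated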; further: reference of the scale not given here); conditions: NCI-H716 cells, at 10 µM, stronger effect = higher value
[6] = HCT116 colon cancer cell growth inhibition, primary screen, CellTiter-Glo luminescence, NPC library (AID 1117342;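 active means compounds that lower survival of HCT116 colon cancer cells in the luminescence readout, no numeric limit stated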); conditions: at 20 µM (top of the series)
[7] = CellTiter-Glo luminescent readout of SW480 viability loss, NPC library primary (AID 1117343); conditions: CellTiter-Glo luminescence; at 20 µM (top of the series)
[8] = decreased DLD-1 cellular survival, CellTiter-Glo luminescent readout, NPC compound collection, primary HTS (AID 1117346;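 active means compounds that lower survival of DLD-1 colon cancer cells in the luminescence readout, no cutoff given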); conditions: DLD-1 viability, CellTiter-Glo luminescence; at 20 µM (top of the series)

Cc1ccc2c(c1)C1CN(C)CCC1N2 (stereo not drawn)
inactive: nuclear beta-catenin stimulation ([1]; at 10 µM) -0.3% | insulin secretion stimulation [2] -0.9% | viability decrease [3] 1.05% | tube area decrease [4] -17.5% | GLP1 secretion stimulation [5] 6.1% | inhibition of viability [6] 5.2% | viability decrease (inhibition) [7] 22.4% | viability decrease (inhibition) [8] 0.7%
0.7%: nuclear beta-catenin stimulation ([1]; stimulation, at 2 µM)

ClCCN1CCCC1
inactive: nuclear beta-catenin stimulation ([1]; at 10 µM) 0.7% | insulin secretion stimulation [2] 4% | viability decrease [3] 5.1% | tube area decrease [4] 9.9% | GLP1 secretion stimulation [5] -2.4% | inhibition of viability [6] -8.3% | viability decrease (inhibition) [7] 8.7% | viability decrease (inhibition) [8] 8.5%
-0.2%: nuclear beta-catenin stimulation ([1]; stimulation, at 2 µM)

O=C(CBr)Nc1ccc(Cl)cc1C(=O)c1ccccc1F
-1%: nuclear beta-catenin stimulation ([1]; stimulation, at 2 µM)
active: viability decrease [3] 84.8% | tube area decrease [4] 108% | GLP1 secretion stimulation [5] 21.4% | inhibition of viability [6] 57.5% | viability decrease (inhibition) [7] 95.3% | viability decrease (inhibition) [8] 64.7%
inactive: nuclear beta-catenin stimulation ([1]; at 10 µM) -1.3% | insulin secretion stimulation [2] 18.8%

Oc1ccccc1-c1ccccc1
-0.1%: nuclear beta-catenin stimulation ([1]; stimulation, at 2 µM)
inactive: nuclear beta-catenin stimulation ([1]; at 10 µM) 0.6% | insulin secretion stimulation [2] -2.4% | viability decrease [3] -2.35% | tube area decrease [4] -3.5% | GLP1 secretion stimulation [5] -1.2% | inhibition of viability [6] -18.2% | viability decrease (inhibition) [7] 15.3% | viability decrease (inhibition) [8] 8.7%

C[C@H]1CNCCc2ccc(Cl)cc21
0.8%: nuclear beta-catenin stimulation ([1]; stimulation, at 2 µM)
inactive: nuclear beta-catenin stimulation ([1]; at 10 µM) 2.8% | insulin secretion stimulation [2] 16.9% | viability decrease [3] -1.35% | tube area decrease [4] -10.5% | GLP1 secretion stimulation [5] 6.1% | inhibition of viability [6] 1.7% | viability decrease (inhibition) [7] 45.3% | viability decrease (inhibition) [8] 0.95%

O=C(CCCCl)c1ccc(F)cc1
-0.7%: nuclear beta-catenin stimulation ([1]; stimulation, at 2 µM)
inactive: nuclear beta-catenin stimulation ([1]; at 10 µM) -0.1% | insulin secretion stimulation [2] -0.9% | viability decrease [3] -6.5% | tube area decrease [4] -3.6% | GLP1 secretion stimulation [5] 0.1% | inhibition of viability [6] 3.2% | viability decrease (inhibition) [7] -14.9% | viability decrease (inhibition) [8] 5.8%

C1CN(P2(N3CC3)=NP(N3CC3)(N3CC3)=NP(N3CC3)(N3CC3)=N2)CCO1 (stereo not drawn)
active: tube area decrease [4] 86.7% | viability decrease (inhibition) [7] 17.7%
0.7%: nuclear beta-catenin stimulation ([1]; stimulation, at 2 µM)
inactive: nuclear beta-catenin stimulation ([1]; at 10 µM) -0.2% | insulin secretion stimulation [2] 2.5% | viability decrease [3] 8.1% | GLP1 secretion stimulation [5] -5.1% | inhibition of viability [6] 30.4% | viability decrease (inhibition) [8] 5.5%

O=C1C(I)=CC(=C(c2cc(I)c(O)c(I)c2)c2ccccc2C(=O)O)C=C1I
1.8%: nuclear beta-catenin stimulation ([1]; stimulation, at 2 µM)
active: nuclear beta-catenin stimulation ([1]; at 10 µM) 43.7% | viability decrease [3] 98.7% | tube area decrease [4] 106% | inhibition of viability [6] 99.3% | viability decrease (inhibition) [7] 100% | viability decrease (inhibition) [8] 100%
inactive: insulin secretion stimulation [2] -0.1% | GLP1 secretion stimulation [5] -3.3%

C[C@]12C=CC(=O)C=C1CC[C@@H]1[C@@H]2CC[C@@]2(C)[C@H]1CC[C@]2(C)O
2.4%: nuclear beta-catenin stimulation ([1]; stimulation, at 2 µM)
active: viability decrease (inhibition) [7] 75.7%
inactive: nuclear beta-catenin stimulation ([1]; at 10 µM) 6.6% | insulin secretion stimulation [2] 1.5% | viability decrease [3] 38.6% | tube area decrease [4] 31.2% | GLP1 secretion stimulation [5] 4% | inhibition of viability [6] 29.9% | viability decrease (inhibition) [8] 17.9%

COC1CC(=C(c2cccs2)c2cccs2)C[N+](C)(C)C1 (stereo not drawn)
inactive: nuclear beta-catenin stimulation ([1]; at 10 µM) -1.6% | insulin secretion stimulation [2] 0.1% | viability decrease [3] -13.9% | tube area decrease [4] 10.1% | GLP1 secretion stimulation [5] -0.6% | inhibition of viability [6] 8.3% | viability decrease (inhibition) [7] -2.9% | viability decrease (inhibition) [8] -0.4%
1.1%: nuclear beta-catenin stimulation ([1]; stimulation, at 2 µM)

C[C@]12Cc3nonc3C[C@@H]1CC[C@@H]1[C@@H]2CC[C@@]2(C)[C@H]1CC[C@]2(C)O
inactive: nuclear beta-catenin stimulation ([1]; at 10 µM) 2.5% | insulin secretion stimulation [2] -2.4% | viability decrease [3] 38.9% | tube area decrease [4] 1.9% | GLP1 secretion stimulation [5] 3.3% | inhibition of viability [6] 1.5%
active: viability decrease (inhibition) [7] 118% | viability decrease (inhibition) [8] 61%
0.4%: nuclear beta-catenin stimulation ([1]; stimulation, at 2 µM)

CCN(CC)N(O)N=O
inactive: nuclear beta-catenin stimulation ([1]; at 10 µM) -1.2% | insulin secretion stimulation [2] -0.3% | viability decrease [3] 2.3% | tube area decrease [4] -3.9% | GLP1 secretion stimulation [5] -1.7% | inhibition of viability [6] -0.1% | viability decrease (inhibition) [7] -1.2% | viability decrease (inhibition) [8] -7.7%
0.7%: nuclear beta-catenin stimulation ([1]; stimulation, at 2 µM)

CCCCNC(C)(C)[P+](=O)O
-0.8%: nuclear beta-catenin stimulation ([1]; stimulation, at 2 µM)
inactive: nuclear beta-catenin stimulation ([1]; at 10 µM) -0.8% | insulin secretion stimulation [2] -2.5% | viability decrease [3] -0.6% | tube area decrease [4] -26.4% | GLP1 secretion stimulation [5] -3.9% | inhibition of viability [6] -4.7% | viability decrease (inhibition) [7] 1.4% | viability decrease (inhibition) [8] -4.2%

O=C(Nc1ccc(Br)cc1)c1cc(Br)cc(Br)c1O
0.4%: nuclear beta-catenin stimulation ([1]; stimulation, at 2 µM)
inactive: nuclear beta-catenin stimulation ([1]; at 10 µM) 28.9% | insulin secretion stimulation [2] -3% | GLP1 secretion stimulation [5] -3.5%
active: viability decrease [3] 98% | tube area decrease [4] 108% | inhibition of viability [6] 98.2% | viability decrease (inhibition) [7] 94.4% | viability decrease (inhibition) [8] 100%

CN1C(=S)CN=C(c2ccccc2)c2cc(Cl)ccc21
inactive: nuclear beta-catenin stimulation ([1]; at 10 µM) -0.4% | insulin secretion stimulation [2] 1.75% | tube area decrease [4] 6.8% | GLP1 secretion stimulation [5] 1.6% | viability decrease (inhibition) [8] 32.7%
active: viability decrease [3] 65.8% | inhibition of viability [6] 50.3% | viability decrease (inhibition) [7] 77.5%
3.4%: nuclear beta-catenin stimulation ([1]; stimulation, at 2 µM)

CC(C)NC(C)C
5.2%: nuclear beta-catenin stimulation ([1]; stimulation, at 2 µM)
inactive: nuclear beta-catenin stimulation ([1]; at 10 µM) 14.9% | insulin secretion stimulation [2] 4.3% | viability decrease [3] -0.3% | tube area decrease [4] -6.3% | GLP1 secretion stimulation [5] -0.1% | inhibition of viability [6] 1.1% | viability decrease (inhibition) [7] 2.1% | viability decrease (inhibition) [8] 0.4%

CCN(CCO)CCn1c(Cc2ccccc2)nc2c1c(=O)n(C)c(=O)n2C
0%: nuclear beta-catenin stimulation ([1]; stimulation, at 2 µM)
inactive: nuclear beta-catenin stimulation ([1]; at 10 µM) -2% | insulin secretion stimulation [2] 3% | viability decrease [3] -6% | tube area decrease [4] 4.3% | GLP1 secretion stimulation [5] -5.3% | inhibition of viability [6] 6.4% | viability decrease (inhibition) [7] 15.1% | viability decrease (inhibition) [8] 4.2%
